Reference: PubChem BioAssay
Unmarked numbers belong to inactive results.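 Rule for the calls: active = inhibition at or above 50% relative to wild type and mutant plate controls; inactive = inhibition below 50%.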

Assay: loss of swimming-algae plug formation – whole organism, Chlamydomonas reinhardtii, WT vs cilia-less mutant, absorbance, 96-well, primary screen (AID 463189);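 note: 0% = wild type cc124 cells in DMSO and 100% = ciliumless bld1 mutant cells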
Conditions: Chlamydomonas reinhardtii gravitaxis, OD600 absorbance, 2 days; at 10 µM; active compounds read high

Structure (SMILES)	inhibition [%]
CC(N)=NCc1cccc(CN)c1	7.48
O=S(=O)(O)C1CCNCC1	1.98
N#C/C(=C\c1ccc(O)c(O)c1)C(=O)NCc1ccccc1	-4.45
O=c1[nH]c(=O)n([C@H]2C[C@H](O)[C@@H](CO)O2)cc1Br	2.45
CC1CCN=C(N)S1 (stereo unspecified)	0.783
CC#CCOC(=O)c1c(C)nc2sc3c(c2c1N)CCC(O)C3 (stereo unspecified)	11.7
CCCCCCCC/C=C\CCCCCCCC(=O)NCCc1ccc(O)c(O)c1	-1.34
Oc1cc2c(c(Cl)c1O)CCNCC2c1ccccc1 (stereo unspecified)	6.8
N[C@@H](COP(=O)(O)O)C(=O)O	2.62
COc1ccccc1N1CCN(CCCCN2C(=O)c3ccccc3C2=O)CC1	1.35
CN(C)c1nc(N)c(C(=O)N=C(N)N)nc1Cl	1.32
C[C@](N)(Cc1ccc(O)cc1)C(=O)O	6.91
NC[C@@H]1O[C@H](C23CC4CC(CC(C4)C2)C3)Cc2c1ccc(O)c2O	0.204
CCCCC/C=C\CC(O)/C=C/c1cccc(CC(O)CCCCO)n1 (stereo unspecified)	-1.14
CCCCCCCCCCCCCCCCCCNC(=O)OCC(COP(=O)([O-])OCC[n+]1ccsc1)OC (stereo unspecified)	7
CC(C)C(=O)Nc1ccc([N+](=O)[O-])c(C(F)(F)F)c1	-17.5
CC[C@H](NC(=O)c1c(C)c(-c2ccccc2)nc2ccccc12)c1ccccc1	9.84
O=C(O)CCc1nc(-c2ccccc2)c(-c2ccccc2)o1	7.1
CCN(CC)C(C)C(=O)N1c2ccccc2Sc2ccccc21 (stereo unspecified)	40.1
NCC(O)(CS(=O)(=O)O)c1ccc(Cl)cc1 (stereo unspecified)	30.8
COC(=O)c1c(C)[nH]c(C)c1C(=O)c1ccccc1Cc1ccccc1	0.163
